Screening data from PubChem.
The list is not random: actives were taken first. Their share in the collection is about 8%.
FMDV antiviral: High Throughput Screening for Foot and Mouth Disease Virus Antivirals | FMDV antiviral cell-based qHTS | Potency, µM (doses to about 57.9 µM), without a hit: at the highest dose activity change, negative = inhibition, hits mostly inhibitors | 410,000 compounds, 1.2% hits | AID 1159524, 2015; calls by dose curve; tested in HEK293T cells; further: read-out not given here; potency means the concentration at half of the fitted maximal effect; on the % scale 0 is the no-effect control and ±100 the full control effect; nearly all actives have a fitted effect of over 45% in size
SARS PLP yeast: qHTS of Yeast-based Assay for SARS-CoV PLP; S. cerevisiae expressing SARS-CoV PLpro, growth rescue; Potency, µM (series often up to 32.9 µM), inactives show at the top dose activity, positive = growth rescue, usual class: activators; 330,000 compounds, 0.19% hits; AID 485353, 2010; calls by dose curve; further: potency means the concentration at half of the fitted maximal effect; 0% is about no effect; nearly all actives have a fitted effect of over 55% in size
Lassa entry inh: qHTS for Inhibitors of binding or entry into cells for Lassa Virus | Lassa virus pseudotype entry inhibition, cell reporter | 300,000 compounds, 1.2% hits | Potency, µM (series often up to 37.9 µM), for inactives: top-dose activity change, negative = inhibition, hits mostly inhibitors; calls by dose curve; tested in HEK293 cells; further: potency means the concentration at half of the fitted maximal effect; on the % scale 0 is the no-effect control and ±100 the full control effect; nearly all actives have a fitted effect of over 50% in size
HCMV inh: qHTS Assay for inhibitors of the human cytomegalovirus (HCMV) | activity change, negative = inhibition, % at 57.5 µM | AID 1259415, 2018 | 410,000 compounds, 4.5% hits | HFF cells, HCMV-luciferase reporter, 72 h; active compounds read low; in the data active means activity change below about -60%; inconclusive means no clear call, values can overlap the other calls; inactive means above about -39%; further: on the % scale 0 is the no-effect control and ±100 the full control effect
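Inhibition of viral replication was scored as loss of reporter luminescence in HFFs infected with HCMV-luciferase (MOI 1 PFU/cell) for 72 h; compounds tested at 2 doses, normalized to buffer and Salinomycin controls.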
HCV inh: qHTS Assay for Inhibitors of Hepatitis C Virus (HCV); Potency, µM (titrated, usually from 41.8 µM), for the others: top-dose activity change, negative = inhibition, actives largely listed as inhibitors; Huh7.5.1 HCVcc-Cre infection, luciferase reporter, 44 h; 340,000 compounds, 3.4% hits; active means well fitted inhibition curve with a large enough effect; inconclusive means small, poorly fitted or top-dose-only effect, or another doubt; inactive means no such curve, though single readings can be large or run the other way; further: potency means the concentration at half of the fitted maximal effect; on the % scale 0 is the no-effect control and ±100 the full control effect
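Infectious HCVcc-Cre (~0.5 moi) was added to cells just after compound, with cells seeded 4 h earlier at 1,000 per well. Luciferase activity after 44 h culture reported infection; substrate was incubated 15 min at room temperature before reading.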
Marburg entry inh: qHTS for inhibitors of binding or entry into cells for Marburg Virus. AID 540276, 2011. Marburg virus pseudotyped entry inhibition, cell reporter. 300,000 compounds, 1.8% hits. Potency, µM (series often up to 37.8 µM), inactives show at the highest dose activity change, negative = inhibition, usual class: inhibitors; calls by dose curve; tested in HEK293 cells; further: potency means the concentration at half of the fitted maximal effect; on the % scale 0 is the no-effect control and ±100 the full control effect
Starred values were filed as active, the others as inactive; ? = inconclusive; · = no result given; [ ] = remark or other dose.

SMILES	FMDV antiviral	SARS PLP yeast	Lassa entry inh	HCMV inh	HCV inh	Marburg entry inh
CC(C)CCn1c(N)c(C(=O)OCC2CCCO2)c2nc3ccccc3nc21 (stereo unspecified)	-16%	-9%	?	-24	13µM*	?
O=C1CS(=O)(=O)C2(C(=O)N(Cc3ccc(F)cc3)c3ccccc32)N1c1cccc(C(F)(F)F)c1 (stereo unspecified)	-1%	·	4%[46.1 µM]	-77*	·	·
O=C(NCCc1nnc2n1CCN(Cc1ccc(F)c(F)c1)CC2)c1ccoc1	-5%	·	·	·	·	·
COc1ccc(-c2csc(NC(=O)C3CC(=O)N(Cc4ccccc4)C3)n2)cc1OC (stereo unspecified)	32µM*	-2%	-18%	12	?	?
CC1CCc2nc3ccccc3c(C(=O)OCC(=O)N(C)C3CCS(=O)(=O)C3)c2C1 (stereo unspecified)	-13%	3%	5%	-13	?	-11%[46.1 µM]
O=S(=O)(c1ccc(OCC(O)CN2CCN(c3ccccc3O)CC2)cc1)N1CCOCC1 (stereo unspecified)	·	-3%	?	-36	-29%	-20%
COc1cc(CN2CCNC(=O)C2CC(=O)N(C)Cc2ncc[nH]2)cc(OC)c1 (stereo unspecified)	6%	0%	-2%	-9	14%	9%[46.1 µM]
c1ccc(Nc2nc(Nc3ccccc3)nc(N3CCNCC3)n2)cc1	-8%	3%	-18%[46.1 µM]	29	-26%	6.3µM*
COc1ccc(CN2C(=O)CS/C2=N/N=C/c2ccccc2)cc1	14%	-1%	·	53	13µM*	·
Cc1ccc(-n2nnnc2SCC(=O)Nc2ccc(N3CCN(C)CC3)cc2)c(C)c1	-21%	0%	·	-99*	-16%	·
CNC(=O)c1ccc(Nc2nnc(-c3ccc(C)c(S(=O)(=O)N4CCOCC4)c3)c3ccccc23)cc1	-30%	·	?	0	·	·
Cc1cc(N/N=C/c2ccc(O)cc2O)nc(-n2nc(C)cc2C)n1	?	18%	7.3µM*	?	?	3.7µM*
COc1cccc(CC(=O)Nc2nc(-c3cccnc3)cs2)c1	-19%	4%	?	-62*	-8%	3%
Cc1ccc(S(=O)(=O)N(C)c2ccc(C(=O)N3CCCCC3)cc2)cc1	-30%	7%	-16%	-29	?	-1%
COc1ccc(C)cc1-n1nnnc1SCc1csc(C)n1	36%	7%	-19%	21	-19%	10%
COc1cc2c(cc1OC)CN(Cc1ccc(C)s1)CC2	-5%	-3%	-6%	-95*	11%	-17%
NC(=S)NC(=O)/C=C/c1ccccc1	26%	8%	-35%	-67*	?	?
CN(C)c1cccc2c1c(NC(=O)Nc1ccc(F)cc1F)nn2C	-6%	1%	·	-63*	?	·
O=C(Cc1c(Cl)cccc1Cl)Nc1ccncc1	-25%	-9%	·	6	-12%	·
O=C1C2C3C=CC(c4ccccc4)(C2C(=O)N1c1cccc(Cl)c1)C1C(=O)N(c2cccc(Cl)c2)C(=O)C31 (stereo unspecified)	-28%	-8%	?	-12	10µM*	?
Cc1ccc(-n2nnnc2SCC(=O)N2CCc3ccccc3C2)c(C)c1	-2%	-34%	-50%[14.3 µM]	-4	13µM*	6%
COc1cccc(C(=O)OC(C)C(=O)Nc2ccc3c(c2)OCO3)c1 (stereo unspecified)	-15%	-1%	·	-13	?	·
COCCN1C(=O)NC(c2ccco2)C(C(=O)OC)=C1C (stereo unspecified)	·	·	·	·	·	3%[14.2 µM]
O=C(c1cccc(S(=O)(=O)Nc2ccc(F)cc2)c1)N1CCOCC1	8%	0%	·	0	2%	·
Cc1nc([N+](=O)[O-])c(Br)n1CC(=O)c1ccc(Br)cc1	13µM*	-33%	-2%	-16	?	?
CC(C)CCC(CCN1CCCC1)c1ccc2c(c1)OCO2 (stereo unspecified)	-16%	-1%	-10%	9	?	?
